# Source: PubChem BioAssay (EPA / NIEHS)
# Some compounds were tested as several samples or in several runs, with calls that do not always agree. The source made the active and inactive calls. How the source made its calls: active means hit-call score of the fitted dose curve at least 0.9, where 1 is the maximum; inactive means score below 0.9.
# What was measured:
# Settings in all cases: mRNA level, 48 h; actives raise or lower the signal
# [1] = read-out: Apolipoprotein A-V (APOA5) gene, APOA5 (gene 116519); assay: LTEA_HepaRG_APOA5: Life Technologies and Expression Analysis (LTEA) Assay for Apolipoprotein A-V (APOA5) gene using HepaRG (AID 2283474)
# Summary of the method: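 Human liver HepaRG cells are treated 48 h with test chemicals (100 uM top, half-log dilutions, 0.5% DMSO). APOA5 mRNA induction or loss is measured by qRT-PCR relative to vehicle.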
# [2] = read-out: Apoptosis regulator Bcl-2 (Homo sapiens) (UniProt P10415); assay: LTEA_HepaRG_BCL2: Life Technologies and Expression Analysis (LTEA) Assay for Bcl-2 gene using HepaRG (AID 2283475);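 further: BCL2 transcript by TaqMan qRT-PCR normalised to ACTB GAPDH and POLR2A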
# Summary of the method: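 qRT-PCR read-out (Fluidigm TaqMan) of BCL2 transcript, normalised to three housekeeping genes, after 48 h chemical exposure of HepaRG cells; 8-point half-log series, top 100 uM, 0.5% DMSO vehicle. Gain or loss of signal fitted relative to DMSO baseline.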
# [3] = read-out: Bcl-2 (BID) gene, BID (gene 637); assay: LTEA_HepaRG_BID: Life Technologies and Expression Analysis (LTEA) Assay for Bcl-2 (BID) gene using HepaRG (AID 2283476)
# Summary of the method: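 HepaRG, 48 h exposure, 8-pt half-log series, top 100 uM, 0.5% DMSO vehicle, duplicates. Readout: BID mRNA by TaqMan qRT-PCR; housekeeping-normalized; bidirectional curve fit vs DMSO baseline.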
# Caspase-3 (Homo sapiens) = Caspase-3 (Homo sapiens) (UniProt P42574); assay: LTEA_HepaRG_CASP3: Life Technologies and Expression Analysis (LTEA) Assay for cysteine-aspartic acid protease (CASP3) using HepaRG (AID 2283477)
# Caspase-3 (Homo sapiens), sequence (P42574 whole entry, looked up): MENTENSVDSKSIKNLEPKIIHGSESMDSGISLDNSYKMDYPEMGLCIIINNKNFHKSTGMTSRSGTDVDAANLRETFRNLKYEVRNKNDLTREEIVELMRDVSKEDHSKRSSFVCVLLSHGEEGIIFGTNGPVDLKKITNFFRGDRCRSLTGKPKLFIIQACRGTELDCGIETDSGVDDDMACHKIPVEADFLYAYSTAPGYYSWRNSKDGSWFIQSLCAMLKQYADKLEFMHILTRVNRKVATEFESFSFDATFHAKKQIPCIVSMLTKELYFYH
# Summary of the method: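 In HepaRG liver cells dosed for 48 h at up to 100 uM (eight-point, duplicate), CASP3 expression changes are scored by qRT-PCR. Activity is fitted in both directions with 0.5% DMSO as baseline.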
# [4] = read-out: Cytochrome P450 (CYP24A1), CYP24A1 (gene 1591); assay: LTEA_HepaRG_CYP24A1: Life Technologies and Expression Analysis (LTEA) Assay for Cytochrome P450 (CYP24A1) using HepaRG (AID 2283478)
# Summary of the method: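 Human liver HepaRG cultures receive each chemical for 48 h across an eight-point half-log series topping at 100 uM in 0.5% DMSO. Induction or suppression of CYP24A1 mRNA is scored relative to vehicle after housekeeping-gene normalization.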
# [5] = read-out: Cytochrome P450 (CYP1A2), CYP1A2 (gene 1544); assay: LTEA_HepaRG_CYP1A2: Life Technologies and Expression Analysis (LTEA) Assay for Cytochrome P450 (CYP1A2) using HepaRG (AID 2283479);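 on AC50: TaqMan qRT-PCR transcript level normalized to ACTB GAPDH and POLR2A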
# Summary of the method: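 Assesses CYP1A2 mRNA in human HepaRG liver cells after 48 h chemical exposure at up to 100 uM. Values come from qRT-PCR with bidirectional curve fitting relative to DMSO.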
# [6] = read-out: cysteine-aspartic acid protease (CASP8), CASP8 (gene 841); assay: LTEA_HepaRG_CASP8: Life Technologies and Expression Analysis (LTEA) Assay for cysteine-aspartic acid protease (CASP8) using HepaRG (AID 2283480)
# Summary of the method: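 qRT-PCR readout of CASP8 mRNA, normalized to three housekeeping genes, after 48 h chemical exposure of HepaRG cells; 8-point half-log series, top 100 uM, 0.5% DMSO vehicle. Bidirectional curve fitting against DMSO baseline.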
# [7] = read-out: Cytochrome P450 (CYP2B6), CYP2B6 (gene 1555); assay: LTEA_HepaRG_CYP2B6: Life Technologies and Expression Analysis (LTEA) Assay for Cytochrome P450 (CYP2B6) using HepaRG (AID 2283481)
# Summary of the method: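 Using 48 h treatment of HepaRG cells in serum-free induction medium, concentrations spanned half-log steps from 100 uM in 0.5% DMSO vehicle. CYP2B6 mRNA induction or loss is scored by qRT-PCR against DMSO.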
# [8] = read-out: Cytochrome P450 2C19 (Homo sapiens) (UniProt P33261); assay: LTEA_HepaRG_CYP2C19: Life Technologies and Expression Analysis (LTEA) Assay for CYP2C19 using HepaRG (AID 2283482)
# Summary of the method: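 Human HepaRG liver cells received test chemicals for 48 h (highest 100 uM, half-log dilutions in 0.5% DMSO). CYP2C19 mRNA induction or loss is read by multiplexed qRT-PCR and fitted in both directions versus vehicle.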
# CYP2C8 (gene 1558) = assay: LTEA_HepaRG_CYP2C8: Life Technologies and Expression Analysis (LTEA) Assay for CYP2C8 using HepaRG (AID 2283483)
# Summary of the method: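 HepaRG (human liver line), 48 h chemical exposure, 8-pt half-log series from 100 uM, 0.5% DMSO vehicle. Readout: CYP2C8 transcript by qRT-PCR, housekeeping-normalized. Bidirectional fit vs DMSO baseline.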
# Cytochrome P450 2C19 (Homo sapiens), sequence (P33261 whole entry, looked up): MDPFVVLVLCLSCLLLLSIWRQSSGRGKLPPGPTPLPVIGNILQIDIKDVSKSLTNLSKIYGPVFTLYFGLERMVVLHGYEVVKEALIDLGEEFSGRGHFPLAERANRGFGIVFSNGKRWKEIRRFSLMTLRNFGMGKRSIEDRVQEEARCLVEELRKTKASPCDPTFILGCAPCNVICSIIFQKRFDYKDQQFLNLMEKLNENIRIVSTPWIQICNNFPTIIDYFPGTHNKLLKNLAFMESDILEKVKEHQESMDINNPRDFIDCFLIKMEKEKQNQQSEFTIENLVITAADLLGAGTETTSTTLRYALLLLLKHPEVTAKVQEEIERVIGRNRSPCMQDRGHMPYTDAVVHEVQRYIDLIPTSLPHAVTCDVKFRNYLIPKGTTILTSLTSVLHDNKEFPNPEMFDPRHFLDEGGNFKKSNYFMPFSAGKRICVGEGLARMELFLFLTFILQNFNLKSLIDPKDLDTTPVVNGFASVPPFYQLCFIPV
# Apoptosis regulator Bcl-2 (Homo sapiens), sequence (P10415 whole entry, looked up): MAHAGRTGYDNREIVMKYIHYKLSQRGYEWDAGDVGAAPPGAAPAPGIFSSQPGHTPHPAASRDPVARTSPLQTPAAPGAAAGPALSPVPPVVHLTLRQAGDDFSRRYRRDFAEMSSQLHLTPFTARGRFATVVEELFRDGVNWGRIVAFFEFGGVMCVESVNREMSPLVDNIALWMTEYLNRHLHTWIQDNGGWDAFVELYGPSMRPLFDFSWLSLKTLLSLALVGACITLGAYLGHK
Compound,outcome [1],outcome [2],outcome [3],outcome (Caspase-3 (Homo sapiens)),outcome [4],AC50 [5],outcome [6],AC50 [7],AC50 [8],outcome [5],outcome [8],outcome (CYP2C8 (gene 1558)),outcome [7],AC50 [3],AC50 [1],AC50 [2],AC50 (CYP2C8 (gene 1558))
CCCCN(CC)c1c([N+](=O)[O-])cc(C(F)(F)F)cc1[N+](=O)[O-],inactive,inactive,inactive,inactive,inactive,35.8 µM (active),inactive,32 µM (active),50 µM (active),–,–,–,–,–,–,–,–
CCCSP(=O)(OCC)Oc1ccc(Br)cc1Cl (stereo not drawn),inactive,inactive,inactive,inactive,inactive,–,–,13.4 µM (active),–,inactive,inactive,inactive,–,–,–,–,–
CNC(=O)Oc1cccc2c1OC(C)(C)O2,inactive,inactive,inactive,inactive,inactive,–,–,–,–,inactive,inactive,–,inactive,–,–,–,–
Cc1cc(C2CC2)nc(Nc2ccccc2)n1,inactive,inactive,inactive,inactive,inactive,91.5 µM (active),inactive,18 µM (active),–,–,inactive,–,–,–,–,–,–
CCCCOC(=O)[C@@H](C)Oc1ccc(Oc2ccc(C#N)cc2F)cc1,inactive,–,inactive,inactive,inactive,38.5 µM (active),inactive,–,–,–,inactive,–,inactive,–,–,–,–
CC[C@H](C)[C@H]1O[C@]2(C=C[C@@H]1C)C[C@@H]1C[C@@H](C/C=C(\C)[C@@H](O[C@H]3C[C@H](OC)[C@@H](O[C@H]4C[C@H](OC)[C@@H](NC)[C@H](C)O4)[C@H](C)O3)[C@@H](C)/C=C/C=C3\CO[C@@H]4[C@H](O)C(C)=C[C@@H](C(=O)O1)[C@]34O)O2,inactive,–,–,inactive,inactive,–,inactive,11.6 µM (active),12.6 µM (active),inactive,–,–,–,25 µM (active),–,–,–
Cc1ccn2nc(S(=O)(=O)Nc3c(F)cccc3F)nc2n1,inactive,inactive,inactive,inactive,inactive,–,–,–,–,inactive,inactive,inactive,inactive,–,–,–,–
C=C(C)[C@H]1Cc2c(ccc3c2O[C@@H]2COc4cc(OC)c(OC)cc4[C@@H]2C3=O)O1,–,–,inactive,inactive,inactive,0.679 µM (active),inactive,0.5 µM (active),2.75 µM (active),–,–,–,–,–,12.9 µM (active),2.94 µM (active),1.36 µM (active)
CCOC(=O)CC(SP(=O)(OC)OC)C(=O)OCC (stereo not drawn),inactive,inactive,inactive,inactive,inactive,–,–,50 µM (active),–,inactive,inactive,inactive,–,–,–,–,–
CCC(=O)Nc1ccc(Cl)c(Cl)c1,inactive,inactive,inactive,inactive,inactive,33 µM (active),inactive,12.6 µM (active),32.7 µM (active),–,–,–,–,–,–,–,–
CCOP(=S)(OCC)OC(Cl)C(Cl)(Cl)Cl (stereo not drawn),inactive,inactive,inactive,inactive,inactive,–,–,24 µM (active),–,inactive,inactive,inactive,–,–,–,–,–
COP(=O)(OC)SCn1c(=O)oc2cc(Cl)cnc21,–,–,–,inactive,inactive,–,inactive,50 µM (active),50 µM (active),inactive,–,inactive,–,0.00316 µM (active),0.282 µM (active),50 µM (active),–
CCOC(=O)COc1cc(-c2nn(C)c(OC(F)F)c2Cl)c(F)cc1Cl,inactive,inactive,inactive,inactive,inactive,–,–,63.5 µM (active),50 µM (active),inactive,–,–,–,–,–,–,50 µM (active)
CN(C)[C@@H]1C(=O)C(C(N)=O)=C(O)[C@@]2(O)C(=O)C3=C(O)c4c(O)cccc4[C@@](C)(O)[C@H]3[C@H](O)[C@@H]12,inactive,inactive,inactive,inactive,inactive,–,inactive,10 µM (active),–,inactive,inactive,–,inactive,–,–,–,–
CNc1cnn(-c2cccc(C(F)(F)F)c2)c(=O)c1Cl,inactive,–,inactive,inactive,inactive,6.1 µM (active),inactive,6.51 µM (active),21.6 µM (active),–,–,–,–,–,–,–,–
CCOP(=S)(OCC)Oc1ccc2c(C)c(Cl)c(=O)oc2c1,inactive,inactive,inactive,inactive,inactive,4.03 µM (active),–,2.49 µM (active),12.6 µM (active),–,–,inactive,–,–,–,–,–
